B2AR arrestin: agonists driving beta-arrestin recruitment to human beta2-adrenergic receptor | P07550 | beta-arrestin recruitment to beta2AR, cell-based reporter | Potency, µM (series often up to 46.1 µM), hits mostly activators | hit rate 0.02% among 330,000 | AID 492947; also: nearly all actives have a fitted effect of over 65% in size
Target sequence (P07550 whole entry, looked up): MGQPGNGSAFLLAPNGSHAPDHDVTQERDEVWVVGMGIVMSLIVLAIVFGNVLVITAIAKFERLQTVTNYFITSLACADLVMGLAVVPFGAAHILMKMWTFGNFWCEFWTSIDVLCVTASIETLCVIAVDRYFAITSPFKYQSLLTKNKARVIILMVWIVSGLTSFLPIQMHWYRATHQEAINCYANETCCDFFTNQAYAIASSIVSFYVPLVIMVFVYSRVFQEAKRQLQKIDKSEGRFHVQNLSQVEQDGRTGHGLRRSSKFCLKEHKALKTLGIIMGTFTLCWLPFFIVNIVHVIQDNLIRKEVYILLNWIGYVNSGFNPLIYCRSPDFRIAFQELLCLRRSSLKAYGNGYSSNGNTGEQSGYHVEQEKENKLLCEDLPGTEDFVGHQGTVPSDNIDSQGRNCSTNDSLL
DRD3 antagonist: antagonists of human D3 dopamine receptor | P35462 | D3R cells, DiscoveRx beta-arrestin luminescence, antagonist mode; hits give low values | max response, negative = inhibition, % | hit rate 2.5% among 360,000 | AID 652054; in the data active = max response below about -50%; inconclusive = no clear call, values can overlap the other calls
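Cells plated overnight at 1500 cells/well, then exposed to library compounds with dopamine controls for 90 minutes at 37 degrees C. DiscoveRx reagent added for 30–60 minutes at room temperature; luminescence read, quantitative HTS format.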
a7 integrin act: activates integrin-mediated alleviation for muscular dystrophy. alpha7betagal myoblasts, beta-gal FDG fluorescence, 48 h. Potency, µM (top dose mostly 38.3 µM), usual class: activators. hit rate 0.064% among 350,000. AID 624291; also: nearly all actives have a fitted effect of over 60% in size
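Alpha7betagal+/- myoblasts (passage 13) were plated 16-24 hr, then exposed to compounds (1:260 dilution of DMSO stock) for 48 hours at 37C. After MPER lysis, β-galactosidase reporter activity was read as FDG fluorescence (ex 480/em 540) after 30 minutes.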
DRD3 agonist: agonists of human D3 dopamine receptor; P35462; D3R DiscoveRx beta-arrestin cells, luminescence, 90 min; max activation, %; hit rate 0.58% among 410,000; AID 652048; in the data active = max activation above about 30%
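Agonist-mode cell screen: cells plated at 1500/well and incubated overnight at 37 °C, then exposed to library compounds for 90 min at 37 °C. Detection reagent was added for 30–60 min at room temperature, and luminescence was read.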
mIDH1 inhibitor: inhibitors of human mutant IDH1 R132H | IDH1-R132H enzyme, NADPH consumption, diaphorase/resazurin fluorescence | hit rate 0.093% among 390,000 | O75874 | Potency, µM (highest dose often 76.6 µM), actives largely listed as inhibitors; also: nearly all actives have a fitted effect of over 65% in size
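IDH1-R132H (0.5 ug/mL) preincubated 30 min with compound, then NADPH (0.016 mM) and alpha-KG (2 mM) added; 80 min at RT, pH 7.5. Remaining NADPH coupled via diaphorase/resazurin to fluorescence (540/590 nm); concentration-response curves normalized to no-enzyme control.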
Of the large screens only hits and unclear results are named; the others gave an inactive call. An excerpt weighted towards active compounds, which were near 2.9% of everything screened. Unless noted, calls follow the shape of the dose curve; as a rule, active = well fitted curve in the direction sought with a large enough effect; inconclusive = small, poorly fitted or top-dose-only effect, or another doubt; inactive = no such curve, though single readings can be large; an effect the other way counts as inactive or inconclusive.

CN(C)S(=O)(=O)c1ccc(Cl)c(NC(=O)COC(=O)c2cc(-c3ccccc3)nc3ccccc23)c1	DRD3 agonist 36
COC(=O)c1c(-c2ccc(OC)cc2)oc2ccc(-c3cc(OC)c(OC)c(OC)c3)cc12	DRD3 agonist 34.6 (no result: B2AR arrestin)
O=P1(O)C=C(c2ccccc2)OC(c2ccccc2)=C1	none
COc1ccc2nc(NC(=O)CN3CCOCC3)sc2c1	none
CSc1ccc(OC2(C)CCN(Cc3cc4ccccc4o3)C2)cc1 (configuration not stated)	DRD3 antagonist -74 (no result: B2AR arrestin, a7 integrin act, mIDH1 inhibitor)
CCc1ccccc1N1CCN(S(=O)(=O)c2ccc(F)c(C)c2)CC1	none
O=S(=O)(c1ccccc1C(F)(F)F)N1CCN(S(=O)(=O)c2ccccc2C(F)(F)F)CC1	none
CCCN(CCC)S(=O)(=O)c1ccc(C(=O)Nc2nnc(CSC)o2)cc1	DRD3 antagonist -99
O=C(N[C@@H](Cc1ccc(O)cc1)C(=O)O)c1ccc(C(F)(F)F)cc1	DRD3 agonist 44
CCCOc1ccc(F)cc1-c1cc(C(=O)NC2CCCCC2)[nH]n1	DRD3 antagonist -102 (no result: B2AR arrestin, a7 integrin act, mIDH1 inhibitor)
CCOc1ccc(NC(=O)CSc2oc(-c3ccc(F)cc3)nc2S(=O)(=O)c2ccc(C)cc2)cc1	none (no result: B2AR arrestin, DRD3 antagonist, a7 integrin act)
Fc1ccc(F)c(C2=NNC(=Nc3ccccc3F)SC2)c1	mIDH1 inhibitor inconclusive
Fc1ccccc1Cn1c2[n+](c3ccc(C(F)(F)F)cc31)CCCCC2	none
COc1ccc(CNC(=O)c2ccc(CS(=O)Cc3ccccc3Cl)o2)cc1 (configuration not stated)	none (no result: B2AR arrestin, DRD3 antagonist, a7 integrin act)
Cc1cc(C)nc(SCC(=O)NN=Cc2ccc(C)o2)n1	none
CC1(C)OC(=O)C(=CNc2ncccn2)C(=O)O1	DRD3 antagonist -68.3
CCCCN1C(C(=O)c2ccccc2)=C(OC(C)=O)c2ccccc2S1(=O)=O	none (no result: B2AR arrestin, DRD3 antagonist, a7 integrin act)
CCCC(=O)Nc1nnc(-c2ccco2)s1	DRD3 antagonist -66
CCOc1ccc(CN2CCC(n3nccc3NC(=O)CCCc3ccccc3)CC2)cc1	DRD3 antagonist -55
CCOc1ccccc1NC(=O)CN1CCC(C(=O)c2ccc(F)cc2)CC1	DRD3 antagonist inconclusive
Cc1ccc(C(C)C)c(OCCN(C)C)c1	DRD3 antagonist -75
C=CC[C@@H](CC(=O)N[C@@H](CO)Cc1ccccc1)C(=O)NC[C@H](OC(=O)[C@@H](CC=C)Cc1ccc(F)cc1)c1ccccc1	DRD3 agonist 53
COc1ccc(C(=O)Nc2ccc(-c3cc(C(F)(F)F)nn3-c3ccccc3)cc2)cc1OC	DRD3 agonist 58.5 (no result: B2AR arrestin, DRD3 antagonist, a7 integrin act)
O=C1C(Cl)=C(N2CCC(C(=O)O)CC2)C(=O)c2ccccc21	DRD3 antagonist -53, a7 integrin act inconclusive
COc1cc(/C=N/NC(=O)c2nnn(-c3nonc3N)c2C(C)C)ccc1OCc1ccc(F)cc1	DRD3 agonist 57
COC(=O)c1ccc(N2C(=O)Cc3cc(OC)c(OC)cc3C2c2ccc(F)cc2)cc1 (configuration not stated)	mIDH1 inhibitor inconclusive (no result: B2AR arrestin, DRD3 antagonist, a7 integrin act)
CC1CCN(CCCNS(=O)(=O)c2ccc3c(c2)CCN3C(=O)C2CC2)CC1	none
CC(=O)N(C1=C(Cl)C(=O)c2ccccc2C1=O)C1CCCCC1	DRD3 antagonist -85
CCOC(=O)C1=CN(Cc2cccc(F)c2)S(=O)(=O)NC1c1ccc2ccccc2c1 (configuration not stated)	DRD3 antagonist -58.8
CN1CCCC(CC2c3ccccc3Sc3ccccc32)C1 (configuration not stated)	DRD3 antagonist -67.9 (no result: a7 integrin act)
COc1ccc(C)cc1NC(=O)c1nnn(-c2c(C)cccc2C)c1C	none (no result: B2AR arrestin, DRD3 antagonist, a7 integrin act)
Nc1nccc(-c2ccc(-n3cnc4ccccc43)cc2)n1	a7 integrin act 11.2µM
O=C(Nc1cccc(-c2cccc(Cl)c2)c1)C1CCN(Cc2nccs2)CC1	none (no result: B2AR arrestin)
Cc1ccc(CNC(=O)C2CCN(S(=O)(=O)c3ccc4c(c3)oc(=O)n4C)CC2)cc1	none (no result: B2AR arrestin, DRD3 antagonist, a7 integrin act)
COc1cc(-c2nnc(COC(=O)c3nn(CC(C)C)c(=O)c4ccccc34)o2)cc(OC)c1OC	DRD3 agonist 56

Source: PubChem
